Results reported in PubChem BioAssay (NCI).
Compounds without any hit were thinned out: in the full panel of roughly 83,000, 20% have a hit.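 48-hour exposure, single concentration, 96-well plates; percent growth endpoint where 0 means no net growth. Active: below 10.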 Calls of active or inactive are those of the source.

Experiments:
Assay in all cases: NCI-60 one-dose screen, 48 h (100 = growth as untreated, 0 = no growth, -100 = all killed)
Settings in all cases: 10 µM unless noted
DU-145 prostate = test system: DU-145 prostate
K-562 leukemia = test system: K-562 leukemia
MALME-3M melanoma = test system: MALME-3M melanoma
MDA-MB-231 breast = test system: MDA-MB-231 breast
RXF 393 renal = test system: RXF 393 renal
SF-268 CNS = test system: SF-268 CNS
SF-295 CNS = test system: SF-295 CNS
SF-539 CNS = test system: SF-539 CNS
UACC-257 melanoma = test system: UACC-257 melanoma
M14 melanoma = test system: M14 melanoma
HCT-15 colon = test system: HCT-15 colon
HT29 colon = test system: HT29 colon
SNB-75 CNS = test system: SNB-75 CNS
SNB-19 CNS = test system: SNB-19 CNS
U251 CNS = test system: U251 CNS
PC-3 prostate = test system: PC-3 prostate
SK-MEL-5 melanoma = test system: SK-MEL-5 melanoma
UACC-62 melanoma = test system: UACC-62 melanoma
LOX IMVI melanoma = test system: LOX IMVI melanoma
SK-MEL-28 melanoma = test system: SK-MEL-28 melanoma

Measured: growth

N#Cc1nc(C#N)c(Sc2ccccc2)c(Sc2ccccc2)c1Sc1ccccc1
inactive: PC-3 prostate 21.5%
active: DU-145 prostate -47.8% | K-562 leukemia -41.2% | MALME-3M melanoma -20.6% | MDA-MB-231 breast -32.7% | RXF 393 renal -38.7% | SF-268 CNS -67.6% | SF-295 CNS 1.87% | SF-539 CNS -86.6% | UACC-257 melanoma -59.2% | M14 melanoma -28.9% | HCT-15 colon -53.7% | HT29 colon -67.2% | SNB-75 CNS -61.2% | SNB-19 CNS -45.7% | U251 CNS -81.9% | SK-MEL-5 melanoma -93.2% | UACC-62 melanoma -57.2% | LOX IMVI melanoma -79.2% | SK-MEL-28 melanoma -84.3%

Cn1c(=O)c2c(nc(Cl)n2CCl)n(C)c1=O
active: LOX IMVI melanoma -0.952%
inactive: DU-145 prostate 113% | K-562 leukemia 21.3% | MALME-3M melanoma 75.6% | MDA-MB-231 breast 105% | RXF 393 renal 53% | SF-268 CNS 104% | SF-295 CNS 112% | SF-539 CNS 103% | UACC-257 melanoma 84.5% | M14 melanoma 12.4% | HCT-15 colon 13.6% | HT29 colon 80.9% | SNB-75 CNS 94% | SNB-19 CNS 100% | U251 CNS 96% | PC-3 prostate 98.5% | SK-MEL-5 melanoma 88.1% | UACC-62 melanoma 94.7% | SK-MEL-28 melanoma 55%

Cc1ccc(N(C(=O)CCc2c[nH]c3ccccc23)[C@H](C(=O)Nc2ccc(Cl)cc2)c2cccc([N+](=O)[O-])c2)cc1
inactive: DU-145 prostate 81.6% | K-562 leukemia 37.8% | MALME-3M melanoma 99% | MDA-MB-231 breast 75.4% | RXF 393 renal 95.7% | SF-268 CNS 70.7% | SF-295 CNS 105% | SF-539 CNS 89.7% | UACC-257 melanoma 90.1% | M14 melanoma 78.4% | HCT-15 colon 70.7% | HT29 colon 86.5% | SNB-75 CNS 84.1% | SNB-19 CNS 92.2% | U251 CNS 78% | PC-3 prostate 62.2% | SK-MEL-5 melanoma 75.9% | UACC-62 melanoma 33.7% | LOX IMVI melanoma 45.1% | SK-MEL-28 melanoma 114%

Cc1ccc(Nc2nc(N)nc(CSCC(=O)NN)n2)cc1
inactive: DU-145 prostate 103% | K-562 leukemia 96.6% | MALME-3M melanoma 111% | MDA-MB-231 breast 98.9% | RXF 393 renal 103% | SF-268 CNS 97.9% | SF-295 CNS 99.3% | SF-539 CNS 95.1% | UACC-257 melanoma 108% | M14 melanoma 114% | HCT-15 colon 101% | HT29 colon 106% | SNB-75 CNS 85.2% | SNB-19 CNS 98.5% | U251 CNS 92.9% | PC-3 prostate 93% | SK-MEL-5 melanoma 101% | UACC-62 melanoma 90.8% | LOX IMVI melanoma 95.2% | SK-MEL-28 melanoma 99.9%

Cn1c(=O)c2[nH]c(NN)nc2n(C)c1=O
inactive: DU-145 prostate 123% | K-562 leukemia 100% | MALME-3M melanoma 135% | MDA-MB-231 breast 116% | RXF 393 renal 123% | SF-268 CNS 108% | SF-295 CNS 108% | SF-539 CNS 111% | UACC-257 melanoma 119% | M14 melanoma 102% | HCT-15 colon 97.2% | HT29 colon 105% | SNB-75 CNS 89.6% | SNB-19 CNS 110% | U251 CNS 105% | PC-3 prostate 101% | SK-MEL-5 melanoma 105% | UACC-62 melanoma 114% | LOX IMVI melanoma 101% | SK-MEL-28 melanoma 103%

COc1ccc(/C=N\NC(=O)c2cc(-c3ccc(Br)cc3)n(-c3ccc(S(N)(=O)=O)cc3)n2)cc1
active: SNB-75 CNS -27.8%
inactive: DU-145 prostate 58.6% | K-562 leukemia 11.4% | MALME-3M melanoma 47% | MDA-MB-231 breast 70.4% | RXF 393 renal 18.5% | SF-268 CNS 53.1% | SF-295 CNS 11% | SF-539 CNS 18.3% | UACC-257 melanoma 66.2% | M14 melanoma 30.9% | HCT-15 colon 33.3% | HT29 colon 36.7% | SNB-19 CNS 57.3% | U251 CNS 51.3% | PC-3 prostate 51.2% | SK-MEL-5 melanoma 42% | UACC-62 melanoma 32.3% | LOX IMVI melanoma 45.4% | SK-MEL-28 melanoma 47.4%

O=[N+]([O-])c1ccc(OCCO)cc1
inactive: DU-145 prostate 107% | K-562 leukemia 78.8% | MALME-3M melanoma 107% | MDA-MB-231 breast 114% | RXF 393 renal 105% | SF-268 CNS 100% | SF-295 CNS 105% | SF-539 CNS 108% | UACC-257 melanoma 104% | M14 melanoma 109% | HCT-15 colon 101% | HT29 colon 108% | SNB-75 CNS 103% | SNB-19 CNS 101% | U251 CNS 104% | PC-3 prostate 87.2% | SK-MEL-5 melanoma 109% | UACC-62 melanoma 96.9% | LOX IMVI melanoma 97.8% | SK-MEL-28 melanoma 114%

S=C(Cc1ccc2c(c1)CCCC2)N1CCOCC1
inactive: DU-145 prostate 104% | K-562 leukemia 107% | MALME-3M melanoma 85.6% | MDA-MB-231 breast 103% | RXF 393 renal 115% | SF-268 CNS 101% | SF-295 CNS 104% | SF-539 CNS 99.6% | UACC-257 melanoma 91.5% | M14 melanoma 99.5% | HCT-15 colon 101% | HT29 colon 87.9% | SNB-75 CNS 95.1% | SNB-19 CNS 102% | U251 CNS 95.6% | PC-3 prostate 97.8% | SK-MEL-5 melanoma 102% | UACC-62 melanoma 95.9% | LOX IMVI melanoma 93.2% | SK-MEL-28 melanoma 102%

NC(N)=NN=C(c1ccccc1)c1ccccc1
inactive: DU-145 prostate 22.8% | K-562 leukemia 21.7% | MALME-3M melanoma 48.8% | MDA-MB-231 breast 59.6% | SF-268 CNS 46.1% | SF-295 CNS 43% | SF-539 CNS 19.3% | UACC-257 melanoma 64.4% | HCT-15 colon 30.9% | HT29 colon 11.7% | SNB-19 CNS 47% | U251 CNS 32.1% | PC-3 prostate 23.8% | UACC-62 melanoma 54.8% | LOX IMVI melanoma 30.8% | SK-MEL-28 melanoma 43.1%
active: RXF 393 renal -28.4% | M14 melanoma -6.76% | SNB-75 CNS -7.05% | SK-MEL-5 melanoma 3.67%

COC(=O)[C@]12CC[C@@H](C)[C@H](C)[C@@H]1C1=CC[C@@H]3[C@@]4(C)C(C=O)=C[C@@](C)(COC(C)=O)[C@@H]4C(=O)C[C@@]3(C)[C@]1(C)CC2
inactive: DU-145 prostate 42.6% | K-562 leukemia 24.3% | MALME-3M melanoma 65.7% | MDA-MB-231 breast 46.8% | RXF 393 renal 55.8% | SF-268 CNS 42.2% | SF-295 CNS 32.1% | SF-539 CNS 53.7% | UACC-257 melanoma 37.8% | M14 melanoma 19.5% | HCT-15 colon 21.5% | HT29 colon 23.8% | SNB-75 CNS 33.5% | SNB-19 CNS 37.4% | U251 CNS 27.1% | PC-3 prostate 13.3% | SK-MEL-5 melanoma 51.9% | UACC-62 melanoma 42.1% | LOX IMVI melanoma 33.5% | SK-MEL-28 melanoma 65.5%

Cc1cc(NCc2cc(Nc3ccnc4cc(Cl)ccc34)ccc2F)nc(N2CCSCC2)n1
active: K-562 leukemia -24.9% | MALME-3M melanoma -30.7% | MDA-MB-231 breast -8.18% | RXF 393 renal -5.98% | SF-295 CNS -57.3% | SF-539 CNS -72.2% | M14 melanoma -51.6% | HCT-15 colon 1.94% | HT29 colon -27.3% | SNB-75 CNS -31.7% | U251 CNS -71.4% | SK-MEL-5 melanoma -13.8% | UACC-62 melanoma -54.4% | LOX IMVI melanoma -89.2% | SK-MEL-28 melanoma -64.3%
inactive: DU-145 prostate 23.6% | SF-268 CNS 38.8% | UACC-257 melanoma 17.6% | SNB-19 CNS 42.9% | PC-3 prostate 26.6%

C#Cc1cccc(NC(=O)c2ccc(NC(=O)CCl)cc2)c1
inactive: DU-145 prostate 42.4% [8.25 µM] | RXF 393 renal 47.9% [8.25 µM] | SF-295 CNS 75.4% [8.25 µM] | UACC-257 melanoma 43.3% [8.25 µM] | HT29 colon 34.5% [8.25 µM] | SNB-75 CNS 32.2% [8.25 µM] | SK-MEL-28 melanoma 54% [8.25 µM]
active: K-562 leukemia 7.87% [8.25 µM] | MALME-3M melanoma -83.5% [8.25 µM] | MDA-MB-231 breast -22.8% [8.25 µM] | SF-268 CNS -8.76% [8.25 µM] | SF-539 CNS -94.7% [8.25 µM] | M14 melanoma -60.6% [8.25 µM] | HCT-15 colon -57% [8.25 µM] | SNB-19 CNS 8.27% [8.25 µM] | U251 CNS -90.1% [8.25 µM] | PC-3 prostate -46.6% [8.25 µM] | SK-MEL-5 melanoma -56.7% [8.25 µM] | UACC-62 melanoma 7.2% [8.25 µM] | LOX IMVI melanoma -77.5% [8.25 µM]

NCCCNc1nc2ccccc2c2c(=O)c3cccc(Cl)c3sc12
active: DU-145 prostate -14.3% | K-562 leukemia -21.1% | MDA-MB-231 breast -18.3% | M14 melanoma -46.4% | HCT-15 colon -79.6% | HT29 colon -63.2% | U251 CNS -51.7% | LOX IMVI melanoma -90%
inactive: MALME-3M melanoma 41.6% | RXF 393 renal 29.5% | SF-268 CNS 26.5% | SF-295 CNS 26.8% | SF-539 CNS 66.3% | UACC-257 melanoma 72.8% | SNB-75 CNS 41.7% | SNB-19 CNS 49.8% | PC-3 prostate 43.8% | SK-MEL-5 melanoma 60.3% | UACC-62 melanoma 51.4% | SK-MEL-28 melanoma 53.2%

COc1ccc(-c2nc(SCCC(C)C)nc(N/N=C\c3ccccc3O)c2C#N)cc1
inactive: DU-145 prostate 95.7% | K-562 leukemia 91.6% | MALME-3M melanoma 89.6% | MDA-MB-231 breast 85.1% | RXF 393 renal 76.1% | SF-268 CNS 78% | SF-295 CNS 94.2% | SF-539 CNS 90.9% | UACC-257 melanoma 89.8% | M14 melanoma 98.3% | HCT-15 colon 86.6% | HT29 colon 103% | SNB-75 CNS 74.8% | SNB-19 CNS 72.4% | U251 CNS 60.5% | PC-3 prostate 92.3% | SK-MEL-5 melanoma 94.2% | UACC-62 melanoma 90% | LOX IMVI melanoma 84.6% | SK-MEL-28 melanoma 99.1%

Cc1cccc(NC(=O)N/C(N)=N/c2nc(C)c(C)s2)c1
active: SNB-75 CNS -3.93%
inactive: DU-145 prostate 71.6% | K-562 leukemia 10.7% | MALME-3M melanoma 58.5% | MDA-MB-231 breast 65.2% | RXF 393 renal 78.2% | SF-268 CNS 75.1% | SF-295 CNS 48.6% | SF-539 CNS 56.7% | UACC-257 melanoma 62.2% | M14 melanoma 28.1% | HCT-15 colon 22.2% | HT29 colon 18.9% | SNB-19 CNS 65.4% | U251 CNS 45% | PC-3 prostate 62% | SK-MEL-5 melanoma 59.2% | UACC-62 melanoma 49.1% | LOX IMVI melanoma 42.7% | SK-MEL-28 melanoma 60.7%
